In PubChem BioAssay (Tox21):
Records with an inconclusive call do not appear. Active and inactive are the calls of the source. Unless noted, calls follow the shape of the full dose curve.

How the values were obtained:
[1] = Nuclear factor erythroid 2-related factor 2/antioxidant responsive element (Nrf2/ARE) small molecule agonists: qHTS cell viability counter screen in human keratinocytes (AID 1919968; active = well fitted curve in the direction sought with a large enough effect in the repeat runs; an effect the other way counts as inactive or inconclusive; also: nearly all actives have a fitted effect of over 55% in size)
Summary of the method: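 CellTiter-Fluor fluorescence, read 1 h after reagent, gave viability in the same wells as the ARE-luciferase assay. KeratinoSens cells (1,500/well) had 23 h compound exposure at 37 C/5% CO2 following 5 h plating.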

[2] = Nuclear factor erythroid 2-related factor 2/antioxidant responsive element (Nrf2/ARE) small molecule agonists: luciferase reporter gene qHTS assay in human keratinocytes (AID 1919969); also: nearly all actives have a fitted effect of over 35% in size
[3] = target: Gonadotropin-releasing hormone receptor (Homo sapiens) (UniProt P30968); assay: Human gonadotropin-releasing hormone receptor (GnRHR) small molecule agonists, calcium flux assay in GnRHR-HEK293 cells (AID 1920063); also: nearly all actives have a fitted effect of over 35% in size
Summary of the method: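 Agonist mode: compounds at 15 concentrations, in triplicate, went onto calcium dye-loaded GnRHR-HEK293 cells. Intracellular calcium was then followed as 480/540 nm fluorescence at 1 s intervals over 3 min.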

[4] = target: KiSS-1 receptor (Homo sapiens) (UniProt Q969F8); assay: Human kisspeptin (KISS1R) small molecule agonists, calcium flux assay in KISS1R-HEK293 cells (AID 1920064; active = well fitted curve in the direction sought with a large enough effect in the repeat runs; an effect the other way counts as inactive or inconclusive)
Summary of the method: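 Agonist mode: intracellular calcium rise tracked at 1 s intervals over 3 min (480/540 nm) immediately after compound addition to dye-loaded KISS1R-HEK293 stable cells. Each compound tested at 15 concentrations in triplicate.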

[5] = G protein-coupled receptor (GPCR) small molecule agonists, calcium flux assay: HEK293 wild type cell line counter screen (AID 1920065)
Summary of the method: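 Calcium flux counter screen: compound added in agonist mode at 15 concentrations in triplicate to dye-loaded parental HEK293 cells. Fluorescence (480/540) read kinetically for 3 min; ATP served as positive control.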

[6] = p53 small molecule agonists, cell-based qHTS assay with human liver microsomes (AID 1963577);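 also: p53 response element beta-lactamase reporter cells with liver microsomes plus NADPH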
Summary of the method: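 16 h, 37 C exposure of p53RE-bla cells to compounds with human liver microsomes and NADPH (0.5 mg/mL final each); detection via LiveBLAzer mixture, 2 h dark at room temperature.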

[7] = p53 small molecule agonists, cell-based qHTS assay with rat liver microsomes (AID 1963578)
Summary of the method: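 With rat liver microsomes and NADPH present (0.5 mg/mL final each), p53RE-bla cells are treated with compound for 16 h at 37 C. LiveBLAzer detection mixture is then applied for 2 h at room temperature in the dark.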

[8] = p53 small molecule agonists, cell-based qHTS assay with human liver microsomes: qHTS cell viability counter screen (AID 1963579); also: nearly all actives have a fitted effect of over 45% in size
Summary of the method: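 In this multiplexed counter screen, the reporter plates were subsequently treated with CellTiter-Glo so that cell viability, reflected by luminescence, could be recorded for p53RE-bla cells dosed 16 h with compounds under microsomal activation (HLM and NADPH).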

[9] = p53 small molecule agonists, cell-based qHTS assay with rat liver microsomes: qHTS cell viability counter screen (AID 1963580); also: nearly all actives have a fitted effect of over 45% in size
Summary of the method: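 Counter screen for cytotoxicity under metabolic activation: rat liver microsomes and NADPH, 0.5 mg/mL final each, added with compounds to p53RE-bla HCT-116 cells; 16 h at 37 C, then ATP luminescence read.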

[10] = p53 small molecule agonists, cell-based qHTS assay: qHTS cell viability counter screen (AID 1963581); also: nearly all actives have a fitted effect of over 45% in size
Summary of the method: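 Counter screen read by CellTiter-Glo luminescence (ATP content, 30 min at room temperature), run in the same wells as the beta-lactamase reporter read. HCT-116 p53RE-bla cells saw compounds for 16 h at 37 C.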

[11] = target: 5-hydroxytryptamine receptor 2A (Homo sapiens) (UniProt P28223); assay: 5-hydroxytryptamine receptor 2A (HTR2A) small molecule antagonists, cell-based qHTS assay (AID 1963586); also: nearly all actives have a fitted effect of over 45% in size
Summary of the method: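 CHO cells stably expressing human HTR2A were plated for 18 h at 37 C, then loaded with calcium dye for 1 h. Compounds were preincubated 5 min at room temperature before DOI (4 nM solution) was added. Kinetic fluorescence was read for 3 min.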

[12] = target: 5-hydroxytryptamine receptor 2A (Homo sapiens) (UniProt P28223); assay: 5-hydroxytryptamine receptor 2A (HTR2A) small molecule agonists, cell-based qHTS assay (AID 1963587); also: nearly all actives have a fitted effect of over 30% in size
Summary of the method: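 HTR2A-CHO cells, plated 18 h at 37 C/5% CO2, dye-loaded 1 h at 37 C; compounds in DMSO added by pin tool (agonist mode). Intracellular calcium flux read as kinetic fluorescence on FDSS over 2 min at 1 s intervals.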

[13] = target: Muscarinic acetylcholine receptor M1 (Homo sapiens) (UniProt P11229); assay: Cholinergic receptor muscarinic 1 (CHRM1) small molecule antagonists, cell-based qHTS assay (AID 1963588); also: nearly all actives have a fitted effect of over 40% in size
Summary of the method: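 Compounds were tested at 15 concentrations in three independent runs. Dye-loaded CHRM1-CHO cells were exposed 5 min at room temperature before stimulation by acetylcholine added at 50nM. Intracellular calcium was read kinetically on FDSS for 3 min.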

[14] = target: Muscarinic acetylcholine receptor M1 (Homo sapiens) (UniProt P11229); assay: Cholinergic receptor muscarinic 1 (CHRM1) small molecule agonists, cell-based qHTS assay (AID 1963589); also: nearly all actives have a fitted effect of over 35% in size
Summary of the method: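 Agonist-mode calcium-flux screen: compounds at 15 concentrations, three independent runs, were pin-transferred onto dye-loaded human CHRM1-CHO cells. Fluorescence was then recorded kinetically every second over minutes.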

[15] = cAMP Responsive Elements (CRE) small molecule agonists, cell-based qHTS assay (AID 1963590)
Summary of the method: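 Agonist mode: compound added to CRE-bla HEK 293T cells (2,000/well, 18 h after plating) for 3 h at 37 C/5% CO2. Reporter activity detected via FRET beta-lactamase substrate, 2 h room-temperature loading.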

[16] = cAMP Responsive Elements (CRE) small molecule antagonists, cell-based qHTS assay (AID 1963591; active = well fitted inhibition curve with a large enough effect in the signal ratio in the repeat runs, not every such curve was filed as active; the % refers to the signal ratio)
Summary of the method: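 Antagonist mode: compounds are added alongside the adenylyl cyclase activator NKH477 (0.25 uM final) to CRE-bla HEK293T cells for 3 h. LiveBLAzer FRET substrate, 2 h at room temperature, reports bla expression.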

[17] = target: Beta-2 adrenergic receptor (Homo sapiens) (UniProt P07550); assay: Adrenergic beta2 receptor (ADRB2) small molecule antagonists, cell-based qHTS assay (AID 1963592); also: series mostly up to about 92 µM; nearly all actives have a fitted effect of over 50% in size
Summary of the method: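 Assay format: CHO-ADRB2 cells, 18-20hr seeding at 37C/5% CO2, then compound plus 1nM isoproterenol agonist mix for 0.5hr RT. Homogeneous time-resolved fluorescence cAMP detection after 1hr, expressed as 665/615 nm ratio.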

[18] = target: D(2) dopamine receptor (Homo sapiens) (UniProt P14416); assay: Dopamine D2 receptor (DRD2) small molecule agonists, cell-based qHTS assay (AID 1963594); also: nearly all actives have a fitted effect of over 35% in size
Summary of the method: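 HEK293 cells stably expressing DRD2 were cultured 24 h at 37 C, then given Ro20-1724 (0.1 mM final) and compounds for 10 min at room temperature. NKH477 (200nM) was then added for 30 min. cAMP was read by HTRF.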

[19] = target: D(2) dopamine receptor (Homo sapiens) (UniProt P14416); assay: Dopamine D2 receptor (DRD2) small molecule antagonists, cell-based qHTS assay (AID 1963595; active = well fitted inhibition curve with a large enough effect in the signal ratio in the repeat runs, with a control signal flat; the % refers to the signal ratio)
Summary of the method: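 DRD2-HEK293; 0.1 mM Ro20-1724; cpd 10 min RT; NKH477 200 nM + quinpirole 12 nM, 30 min RT; HTRF cAMP (cAMP-d2/anti-cAMP cryptate), 665/620 nm ratio after 1 h.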
% is scaled to controls: 0 for no effect and ±100 for the full control effect.

Gonadotropin-releasing hormone receptor (Homo sapiens), sequence (P30968 whole entry, looked up): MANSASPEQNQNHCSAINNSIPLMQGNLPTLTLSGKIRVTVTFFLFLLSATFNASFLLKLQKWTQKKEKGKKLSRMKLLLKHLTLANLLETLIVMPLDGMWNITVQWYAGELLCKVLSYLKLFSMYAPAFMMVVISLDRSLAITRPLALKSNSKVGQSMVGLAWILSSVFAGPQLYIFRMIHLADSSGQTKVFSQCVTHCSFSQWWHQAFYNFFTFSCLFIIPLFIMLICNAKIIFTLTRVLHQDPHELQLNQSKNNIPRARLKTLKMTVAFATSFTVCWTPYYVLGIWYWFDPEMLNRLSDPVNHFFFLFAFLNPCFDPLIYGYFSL
5-hydroxytryptamine receptor 2A (Homo sapiens), sequence (P28223 whole entry, looked up): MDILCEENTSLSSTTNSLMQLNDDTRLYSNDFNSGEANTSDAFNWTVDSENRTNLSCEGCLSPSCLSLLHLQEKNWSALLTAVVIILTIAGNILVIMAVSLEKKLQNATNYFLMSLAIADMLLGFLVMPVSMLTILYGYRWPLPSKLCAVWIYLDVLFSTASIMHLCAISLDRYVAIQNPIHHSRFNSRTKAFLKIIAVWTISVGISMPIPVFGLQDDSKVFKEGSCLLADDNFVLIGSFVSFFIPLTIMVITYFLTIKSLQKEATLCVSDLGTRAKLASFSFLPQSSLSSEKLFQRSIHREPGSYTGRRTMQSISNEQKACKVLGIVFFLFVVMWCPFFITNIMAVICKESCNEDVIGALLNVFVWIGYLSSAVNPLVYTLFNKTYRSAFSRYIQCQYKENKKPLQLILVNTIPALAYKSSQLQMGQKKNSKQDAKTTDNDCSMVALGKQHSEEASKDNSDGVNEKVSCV
Beta-2 adrenergic receptor (Homo sapiens), sequence (P07550 whole entry, looked up): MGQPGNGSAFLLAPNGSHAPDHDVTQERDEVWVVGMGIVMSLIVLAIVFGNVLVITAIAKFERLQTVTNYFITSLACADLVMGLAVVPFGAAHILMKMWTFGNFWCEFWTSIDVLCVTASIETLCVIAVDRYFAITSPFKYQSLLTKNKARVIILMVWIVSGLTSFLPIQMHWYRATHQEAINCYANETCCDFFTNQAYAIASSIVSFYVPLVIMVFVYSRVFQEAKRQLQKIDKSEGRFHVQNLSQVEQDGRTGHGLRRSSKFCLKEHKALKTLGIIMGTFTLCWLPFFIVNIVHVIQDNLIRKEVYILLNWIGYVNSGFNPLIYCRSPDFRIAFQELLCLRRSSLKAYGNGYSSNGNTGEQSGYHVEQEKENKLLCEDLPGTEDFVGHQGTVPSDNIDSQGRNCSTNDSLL
Muscarinic acetylcholine receptor M1 (Homo sapiens), sequence (P11229 whole entry, looked up): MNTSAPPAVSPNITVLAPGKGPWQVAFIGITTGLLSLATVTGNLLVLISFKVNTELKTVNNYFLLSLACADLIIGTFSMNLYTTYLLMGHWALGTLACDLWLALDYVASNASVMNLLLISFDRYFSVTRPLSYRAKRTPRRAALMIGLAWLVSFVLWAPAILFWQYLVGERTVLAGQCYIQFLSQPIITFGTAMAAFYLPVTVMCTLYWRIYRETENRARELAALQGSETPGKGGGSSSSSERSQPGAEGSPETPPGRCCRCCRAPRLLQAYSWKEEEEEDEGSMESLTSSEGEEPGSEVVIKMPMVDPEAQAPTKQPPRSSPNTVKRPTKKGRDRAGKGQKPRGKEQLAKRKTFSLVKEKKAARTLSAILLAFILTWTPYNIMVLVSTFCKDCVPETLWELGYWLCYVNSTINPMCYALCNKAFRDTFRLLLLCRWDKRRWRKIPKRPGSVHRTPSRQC
KiSS-1 receptor (Homo sapiens), sequence (Q969F8 whole entry, looked up): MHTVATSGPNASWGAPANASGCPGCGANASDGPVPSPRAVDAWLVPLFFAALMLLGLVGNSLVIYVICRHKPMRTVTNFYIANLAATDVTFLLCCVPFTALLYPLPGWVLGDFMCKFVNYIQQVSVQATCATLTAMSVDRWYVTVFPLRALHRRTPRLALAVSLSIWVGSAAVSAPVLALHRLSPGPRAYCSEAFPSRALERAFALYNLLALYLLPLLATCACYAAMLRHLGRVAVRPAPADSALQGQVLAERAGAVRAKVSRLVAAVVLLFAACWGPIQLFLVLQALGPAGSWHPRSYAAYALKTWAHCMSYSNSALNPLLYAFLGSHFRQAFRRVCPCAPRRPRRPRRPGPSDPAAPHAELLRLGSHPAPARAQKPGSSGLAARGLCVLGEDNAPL
D(2) dopamine receptor (Homo sapiens), sequence (P14416 whole entry, looked up): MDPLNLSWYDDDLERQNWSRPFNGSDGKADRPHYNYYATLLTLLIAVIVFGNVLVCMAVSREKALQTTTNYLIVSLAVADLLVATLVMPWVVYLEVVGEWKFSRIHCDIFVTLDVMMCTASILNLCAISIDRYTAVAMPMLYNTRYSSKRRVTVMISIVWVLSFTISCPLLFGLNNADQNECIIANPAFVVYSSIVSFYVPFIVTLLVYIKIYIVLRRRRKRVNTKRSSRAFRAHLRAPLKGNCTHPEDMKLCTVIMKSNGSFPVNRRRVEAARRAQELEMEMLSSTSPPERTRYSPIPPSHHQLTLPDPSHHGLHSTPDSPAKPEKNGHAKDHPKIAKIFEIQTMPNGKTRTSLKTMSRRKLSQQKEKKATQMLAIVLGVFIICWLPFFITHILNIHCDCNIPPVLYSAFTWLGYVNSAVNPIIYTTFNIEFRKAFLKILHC

CCC(O)C(C)(C)C (configuration not stated)
inactive: Potency [1] | Potency [2] | Potency [3] | outcome [4] | outcome [5] | Potency [6] | Potency [7] | Potency [8] | Potency [9] | Potency [10] | Potency [11] | Potency [12] | Potency [13] | Potency [14] | Potency [15] | Potency [16] | Potency [17] | Potency [18] | Potency [19]

NC(Cc1ccc(Cl)cc1)C(=O)O (configuration not stated)
inactive: activity change, negative = cytotoxicity [1] -10.3% [at 0.349 µM] | activity, positive = activation [2] -1.51% [at 0.349 µM] | activity change [3] -0.23% [at 0.217 µM, active compounds read high] | activation [4] -1.07% [at 0.29 µM] | activation [5] 1.18% [at 0.217 µM] | activation [6] 1.9% [at 0.249 µM] | activation [7] 0.185% [at 0.249 µM] | activity change, negative = cytotoxicity [8] -1.01% [at 0.249 µM] | activity change, negative = cytotoxicity [9] -0.306% [at 0.249 µM] | activity change, negative = cytotoxicity [10] 8.87% [at 0.249 µM] | activity, negative = inhibition [11] -30.9% [at 0.233 µM] | activation [12] 0.604% [at 0.292 µM] | activity, negative = inhibition [13] 9.51% [at 0.232 µM] | activation [14] -0.299% [at 0.29 µM] | activation [15] -0.737% [at 0.349 µM] | activity change, negative = inhibition [16] 2.88% [at 0.349 µM] | activity change, negative = inhibition [17] -0.117% [at 0.349 µM] | activation [18] 0.127% [at 0.349 µM] | activity change, negative = inhibition [19] 0.383% [at 0.348 µM]

C=C[Si](C)(C)O[Si](C)(C)C=C
inactive: Potency [1] | Potency [2] | Potency [3] | outcome [4] | outcome [5] | Potency [6] | Potency [7] | Potency [8] | Potency [9] | Potency [10] | Potency [11] | Potency [12] | Potency [13] | Potency [14] | Potency [15] | Potency [16] | Potency [17] | Potency [18] | Potency [19]

Nc1ccc2cc(S(=O)(=O)O)cc(O)c2c1
inactive: Potency [1] | Potency [2] | Potency [3] | outcome [4] | outcome [5] | Potency [6] | Potency [7] | Potency [8] | Potency [9] | Potency [10] | Potency [11] | Potency [12] | Potency [13] | Potency [14] | Potency [16]

Oc1ccccc1Cc1ccccc1O
inactive: Potency [1] | Potency [2] | Potency [3] | outcome [4] | outcome [5] | Potency [6] | Potency [7] | Potency [8] | Potency [9] | Potency [10] | Potency [11] | Potency [12] | Potency [13] | Potency [14] | Potency [15] | Potency [16] | Potency [17] | Potency [19]

CCN(CCC#N)c1ccc(N=Nc2ccc([N+](=O)[O-])cc2)cc1
inactive: Potency [1] | Potency [2] | Potency [3] | outcome [4] | outcome [5] | Potency [6] | Potency [7] | Potency [8] | Potency [9] | Potency [10] | Potency [11] | Potency [12] | Potency [13] | Potency [14] | Potency [15] | Potency [17] | Potency [18] | Potency [19]

C[C@H]1C[C@H]2[C@@H]3CCC4=CC(=O)C=C[C@]4(C)[C@H]3C(=O)C[C@]2(C)[C@@]1(O)C(=O)CO
inactive: Potency [1] | Potency [2] | Potency [3] | outcome [4] | outcome [5] | Potency [6] | Potency [7] | Potency [8] | Potency [9] | Potency [10] | Potency [11] | Potency [12] | Potency [13] | Potency [14] | Potency [15] | Potency [18] | Potency [19]

OCCSc1ccccc1
inactive: Potency [1] | Potency [2] | Potency [3] | outcome [4] | outcome [5] | Potency [6] | Potency [7] | Potency [8] | Potency [9] | Potency [10] | Potency [11] | Potency [12] | Potency [13] | Potency [14] | Potency [15] | Potency [17] | Potency [18] | Potency [19]

C=C(C)C(=O)OCCCCCCCCCCOC(=O)C(=C)C
inactive: Potency [1] | Potency [2] | Potency [3] | outcome [4] | outcome [5] | Potency [6] | Potency [7] | Potency [8] | Potency [9] | Potency [10] | Potency [11] | Potency [12] | Potency [13] | Potency [14] | Potency [15] | Potency [16] | Potency [17] | Potency [18] | Potency [19]
